Screens: PubChem, several laboratories
CYP2C19 inhib: blockers of cytochrome P450 2C19 activity – biochemical, luminescence, ADME assay, primary screen. P33261. CYP2C19 Supersomes, luciferin-H EGE luminescence, 30 min. inhibition, % at 5 µM. 21% of 96,000 active;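 active = CYP2C19 inhibition above a set limit at 5 µM in the primary screen, cut at about 50% in these data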
Cav3 T inh: Cav3.2 calcium influx blockers – cell-based, Fluo-4 calcium fluorescence, FDSS, MLSMR library, primary screen. Voltage-dependent T-type calcium channel subunit alpha-1H (Homo sapiens), O95180. Cav3.2-expressing cells; stronger effect = lower value. B-score at 10 µM. 4% of 100,000 active. AID 449739, 2010;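 active = single-dose well whose peak fluorescence ratio is a statistical outlier from its plate by either plate-standardised score or position-corrected B-score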
CYP2C19 act: human CYP2C19 activators, primary screen, biochemical, luminescence; activation factor at 5 µM; 96,000 tested, under 10 active; Cytochrome P450 2C19 (Homo sapiens), P33261; AID 1025, 2008; recombinant CYP2C19, luciferin-H EGE luminescence; stronger effect = higher value; 0 = fully inhibited enzyme, 1 = untreated enzyme;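 active = activation factor of at least 2 at 5 µM in the primary screen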
CYP2C9 activ: human CYP2C9 activators, primary screen, biochemical, luminescence; AID 1024, 2008; recombinant CYP2C9, luciferin-H conversion; stronger effect = higher value; factor 1 = untreated enzyme, 0 = blocked; 1.4% of 96,000 active; Cytochrome P450 2C9 (Homo sapiens), P11712; activation factor at 5 µM;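 active = activation factor of 2 or more for CYP2C9 at a 5 µM dose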
Target sequence (P11712 whole entry, looked up): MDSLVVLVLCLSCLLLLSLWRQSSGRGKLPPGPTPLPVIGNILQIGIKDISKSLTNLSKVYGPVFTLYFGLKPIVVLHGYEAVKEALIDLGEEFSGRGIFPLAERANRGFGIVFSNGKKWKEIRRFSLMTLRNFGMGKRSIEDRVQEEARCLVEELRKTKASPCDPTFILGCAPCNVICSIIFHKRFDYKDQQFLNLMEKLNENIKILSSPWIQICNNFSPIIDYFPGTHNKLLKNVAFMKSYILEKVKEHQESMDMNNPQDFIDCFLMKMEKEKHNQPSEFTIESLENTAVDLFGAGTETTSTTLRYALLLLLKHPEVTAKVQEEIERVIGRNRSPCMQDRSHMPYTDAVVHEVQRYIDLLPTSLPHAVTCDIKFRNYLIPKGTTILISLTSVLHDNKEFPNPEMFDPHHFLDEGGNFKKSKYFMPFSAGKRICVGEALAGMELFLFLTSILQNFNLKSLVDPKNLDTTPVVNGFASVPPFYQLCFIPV
CYP2C9 inh: blockers of cytochrome P450 2C9 activity – biochemical, luminescence, ADME assay, primary screen | P11712 | CYP2C9 Supersomes, luciferin-H conversion | inhibition, % at 5 µM | 20% of 96,000 active | AID 777, 2007;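 active = blocking of liver enzyme CYP2C9 beyond about 50% at 5 µM, limit read from the data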
Of the large screens only hits and unclear results are named; the others gave an inactive call. Shown are actives, neighbours in structure and some others; about 27% of the full set was active somewhere.

COCCN1Cc2cccc(C(=O)Nc3cccc(C)c3C)c2C1=O	none
COc1cc(C(=O)Nc2ccc(N(C)C)cc2)cc(OC)c1OC	CYP2C19 inhib 70.1
O=C(CCCCCn1c(=O)[nH]c2ccsc2c1=O)N1CCN(C2CCCCC2)CC1	CYP2C19 inhib 56, CYP2C9 inh 72
OC(Cn1cncn1)c1ccc(Cl)cc1Cl (stereo unspecified)	CYP2C19 inhib 98, CYP2C9 inh 56
COc1ccc(N(CC(=O)Nc2cc(C)ccc2C)S(=O)(=O)c2c(C)nn(C)c2C)cc1	CYP2C19 inhib 55 (no result: Cav3 T inh)
c1ccc(-c2nc(N3CCCCCC3)nc(-n3ccnc3)n2)cc1	none
O=C(Nc1ccncc1)Nc1ccc(F)cc1F	CYP2C19 inhib 97, CYP2C9 inh 83
O=C(CSc1nnc(-c2ccc(Cl)cc2)n1Cc1ccco1)NCc1ccc2c(c1)OCO2	Cav3 T inh -5.3, CYP2C9 inh 56
O=C(C1CCN(S(=O)(=O)c2cccc3cccnc23)CC1)N1CCN(C2CCCCC2)CC1	none
O=C(CCc1ccccc1)Nc1ccc(NC(=O)c2ccco2)nc1	none
CCCCNC(=S)NNC(=O)c1csc(C(C)C)c1	none (no result: CYP2C19 inhib, CYP2C19 act, CYP2C9 activ, CYP2C9 inh)
CCOC(=O)c1sc2ncnc(NCC(c3cccs3)N(C)C)c2c1C (stereo unspecified)	CYP2C19 inhib 58
CCOc1ccc(C2C(C#N)=C(C)NC3=C2C(=O)c2ccccc23)cc1 (stereo unspecified)	CYP2C19 inhib 99, CYP2C9 inh 97
Cc1c(C(C)O)nnn1-c1nonc1N (stereo unspecified)	none
Cc1ccc(-n2c(=O)c3c4c(sc3n3c(C)nnc23)COC(C(C)C)C4)cc1 (stereo unspecified)	none (no result: CYP2C19 inhib, CYP2C19 act, CYP2C9 activ, CYP2C9 inh)
CCc1nc2ccccc2n1Cc1cc(=O)n2cc(C)ccc2n1	none
Cc1ccc(NC(=O)CN(c2cc(C)cc(C)c2)S(=O)(=O)c2c(C)noc2C)nc1	Cav3 T inh -4.5, CYP2C9 inh 72
CC1CC(C)CN(C(=O)Cn2c(=O)n(CCCCC(=O)NCc3ccco3)c(=O)c3ccccc32)C1 (stereo unspecified)	CYP2C9 inh 79
CCN1CCN(CC(=O)Nc2sc3c(c2C#N)CCC(C)C3)CC1 (stereo unspecified)	none
Nc1nc2n(n1)C(c1c(F)cccc1Cl)CC(c1ccc(F)cc1)N2 (stereo unspecified)	none (no result: CYP2C19 inhib, CYP2C19 act, CYP2C9 activ, CYP2C9 inh)
CN(C)S(=O)(=O)c1ccc(C(=O)OCCCN=C2NS(=O)(=O)c3ccccc32)cc1	none
CC(c1ccccc1)N1CCn2c(nc3cc(NC(=O)NC4CCCCC4)ccc32)C1 (stereo unspecified)	none
CCOc1ccc(N(CC(=O)NC2CCCC2)C(=O)CCCC(=O)Nc2ccccn2)cc1	none
Nc1ncnc2nc(SCCc3ccccc3)[nH]c12	none
CSCCC(NC(=O)c1ccccc1)c1nc(-c2ccccc2)no1 (stereo unspecified)	none
CC(=O)N1CCN=C1SCc1cccc(C(F)(F)F)c1	none
O=C(Nc1cccc(Cl)c1)OCc1cncs1	CYP2C19 inhib 99, CYP2C9 inh 87
CN[C@H](CC(=O)O)C(=O)O	none (no result: CYP2C19 inhib, CYP2C19 act, CYP2C9 activ, CYP2C9 inh)
O=C(CN1CCC(Cc2ccccc2)CC1)Nc1ccc2c(c1)OCCO2	Cav3 T inh -4.07
N#Cc1nc(-c2cccc(Cl)c2)oc1NCc1cccnc1	CYP2C19 inhib 95, CYP2C9 inh 94
C=CCSC1=C(C#N)C2(CCCCC2)C(C#N)C(=O)N1 (stereo unspecified)	CYP2C19 inhib 58.3, CYP2C9 inh 83.2
CNC(=S)N/N=C(\C)c1ccc(-n2ccnc2)cc1	CYP2C19 inhib 99, CYP2C9 inh 100
COc1ccc(N2CCN(C(=O)c3ccc(NS(=O)(=O)c4cccc(F)c4)cc3)CC2)cc1	CYP2C9 inh 90
O=C(Oc1ccc(=O)n(-c2ccccc2)n1)c1cccc(Cl)c1	none (no result: Cav3 T inh)
COC(=O)c1ccccc1NC(=O)CCS(=O)(=O)c1ccc(Br)s1	CYP2C19 inhib 62
C=CCNCc1cccn1-c1ccccc1	none
CC(=O)OCN(C#N)c1nc(N(C)C)nc(N(C)C)n1	none
COc1ccc(NS(=O)(=O)c2ccc3oc(Nc4ccc5c(c4)OCCO5)nc3c2)cc1	CYP2C19 inhib 51.3, CYP2C9 inh 96.3
O=C(COc1ccc(Cl)cc1)Nc1ccc(Cl)cn1	CYP2C19 inhib 68.1
Cc1ccc(S(=O)(=O)N2CCCC2C(=O)O)cc1 (stereo unspecified)	none
COc1ccc(S(=O)(=O)N(C)CC(=O)NCc2cccnc2)cc1C	CYP2C19 inhib 79.5
c1ccc(CCNc2ccc3nncn3n2)cc1	CYP2C19 inhib 64.0
Cc1ccc(-c2nc(-c3ccccc3)no2)cc1	CYP2C19 inhib 66.4
CCN(CC)S(=O)(=O)c1cc(C(=O)Nc2ccccc2C(=O)O)ccc1OC	CYP2C9 inh 85.7
Cc1ccc(C(=O)Nc2cccnc2)cc1NC(=O)c1ccco1	CYP2C9 inh 54
COc1cc(-c2nc(-c3ccccc3)c(-c3cccs3)[nH]2)cc(OC)c1OC	none
COc1ccccc1N1CCN(C(=O)c2cc3sccc3n2C)CC1	CYP2C19 inhib 66.0
O=C(Cc1ccc(F)cc1)c1ccc(O)cc1O	CYP2C19 inhib 53.0
CCC1SC2=NC(C)=C(C(=O)OCC(C)C)C(/C=C/c3ccccc3OC)N2C1=O (stereo unspecified)	CYP2C9 inh 78.0
CCOC(=O)C1CCN(C(=O)COc2cccc(C)c2)CC1	CYP2C19 inhib 81
COC(=O)C1=C(C)NC(=O)NC1c1ccc(OCC(=O)N2CCCCC2)cc1 (stereo unspecified)	none
O=C(Cc1cn2ccsc2n1)Nc1ccccc1Oc1ccccc1	CYP2C19 inhib 80, CYP2C9 inh 70
CCOc1ccc(-c2ncncc2-c2ccc(OC)cc2)c(O)c1	CYP2C9 inh 54
Cc1ccc(C(=O)Cn2c(N3CCOCC3)nc3c2c(=O)n(C)c(=O)n3C)cc1	CYP2C9 inh 54.5
CC1CCCC(NC(=O)c2n[nH]c(=O)c3ccccc23)C1C (stereo unspecified)	none
CC1=C(C(=O)OC(C)C)C(c2ccsc2)NC(=O)N1C (stereo unspecified)	none (no result: CYP2C19 inhib, CYP2C19 act, CYP2C9 activ, CYP2C9 inh)
Cc1cc(C)cc(-n2c3nc4ccccc4nc3c3c(=O)n(Cc4ccco4)cnc32)c1	none
CCCCC(=O)NC1=NC(=O)C(C)(C)S1	none
COC(=O)c1ccc(C2C(C(=O)OC(C)C)=C(C)N=C3SCCC(=O)N32)cc1 (stereo unspecified)	none (no result: Cav3 T inh)
CCOC(=O)N1CCC(NC(=O)CCC(=O)N2CC(C)Oc3ccc(Cl)cc32)CC1 (stereo unspecified)	none
Cc1cc(Nc2ccc(F)cc2C)n2nc(C)nc2n1	none
c1ccc(CSc2nnc(-c3cccnc3)o2)cc1	none (no result: CYP2C19 inhib, CYP2C19 act, CYP2C9 activ, CYP2C9 inh)
